# Reference: PubChem BioAssay (NCI)
# Compounds without any hit were thinned out: in the full panel of roughly 83,000, 20% have a hit.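 Results are percent growth after 48 hours of single-concentration exposure. 100 means growth as in untreated cells, lower positive values show inhibition; negative values down to -100 show cell death.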 Values without a mark were called inactive. The source made the active and inactive calls. How the source made its calls: active means growth percent below 10; inactive means the rest.
# Tested on: HL-60(TB) leukemia
# Experiment: NCI-60 one-dose screen, 48 h (100 = growth as untreated, 0 = no growth, -100 = all killed)
# Conditions: 10 µM unless noted
row,Structure (SMILES),growth
1,CCCCCCCCCCCCCCCCN(C(C)c1ccccc1)S(=O)(=O)c1ccc(OC)c(N)c1 (centres undefined),98.2%
2,COc1ccc(-c2[nH]c3ccc(OC)cc3c2/C=C(\C#N)S(=O)(=O)c2ccccc2)cc1,8.54% (active)
3,C=CN(C(=O)N1CCN(c2cc3c(cc2F)c(=O)c(C(=O)O)cn3C2CC2)CC1)c1nc(-c2ccc(Cl)cc2)cs1,10.7%
4,O=C(CSc1nc(-c2ccccc2)cc(=O)[nH]1)Nc1nc(-c2ccccc2)cs1,95.7%
